Screens as filed in PubChem.
Most compounds without a hit are left out; they make up all but 7.4% or so of the library.
SMN2 splice enh: enhancers of SMN2 splice variant expression | HEK293 SMN2-luciferase splicing reporter, luminescence, 30-36 h | Potency, µM (top dose mostly 46.1 µM), for the others: at the top dose activity change, positive = activation, most hits filed as activators | 210,000 compounds, 2.8% hits | AID 1458; note: % of control where 0% means no effect; nearly all actives have a fitted effect of over 55% in size
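HEK293 cells carry an SMN2 […]–luciferase reporter in which exon 7 inclusion puts luciferase in frame. Cells were plated 10-12 h before compound addition, then incubated 30-36 h at 37C. ONE-Glo luminescence was read; sodium butyrate at 4.5 mM final served as control.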
NPC1 promoter act: activates the NPC1 promoter. Huh7 NPC1 promoter luciferase reporter, 24 h. Potency, µM (highest dose often 9.22 µM), for inactives: at the highest dose activation, most hits filed as activators. 320,000 compounds, 2.4% hits. AID 485313; note: % of control where 0% means no effect; nearly all actives have a fitted effect of over 60% in size
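Luminescence from an NPC1 promoter-driven luciferase reporter in stably transfected Huh7 cells was measured after 24 h compound treatment at 37 °C, followed by 10 min ambient incubation with luciferase detection reagent.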
FLuc counter: counter-screen for miR-21 project: firefly luciferase inhibitors or activators; P08659; purified FLuc, Km substrates, luminescence inhibition; Potency, µM (doses to about 57.5 µM), for inactives: top-dose activity change, negative = inhibition, hits mostly inhibitors; 360,000 compounds, 6.9% hits; AID 588342;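 note: plate controls were vehicle for no effect and reference inhibitor for full effect; nearly all actives have a fitted effect of over 55% in size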
Target sequence (P08659 whole entry, looked up): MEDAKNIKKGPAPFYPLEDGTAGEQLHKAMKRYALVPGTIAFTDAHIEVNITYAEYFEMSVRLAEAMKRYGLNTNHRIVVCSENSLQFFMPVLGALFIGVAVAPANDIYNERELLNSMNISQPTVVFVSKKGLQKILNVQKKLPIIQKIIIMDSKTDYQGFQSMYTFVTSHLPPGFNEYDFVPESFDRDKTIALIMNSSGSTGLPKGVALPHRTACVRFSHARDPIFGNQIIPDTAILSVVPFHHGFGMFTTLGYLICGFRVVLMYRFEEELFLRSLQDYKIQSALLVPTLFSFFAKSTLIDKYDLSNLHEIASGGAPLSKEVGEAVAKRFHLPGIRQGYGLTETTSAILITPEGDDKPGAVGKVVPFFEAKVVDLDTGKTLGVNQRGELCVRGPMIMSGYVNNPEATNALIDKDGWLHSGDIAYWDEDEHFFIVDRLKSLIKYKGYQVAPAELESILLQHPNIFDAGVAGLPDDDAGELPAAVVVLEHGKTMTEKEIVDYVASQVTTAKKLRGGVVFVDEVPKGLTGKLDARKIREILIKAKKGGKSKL
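Biochemical qHTS of compounds, final roughly 60 µM downward over six points, against 10 nM purified firefly luciferase using Km concentrations of substrates (10 uM D-luciferin, 10 uM ATP) in Tris acetate pH 7.5 buffer; luminescence output.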
Rab9 prom act: activates the Rab9 promoter; Huh7 Rab9 promoter-luciferase reporter, luminescence, 24 h; Potency, µM (series often up to 9.22 µM), inactives show at the highest dose activation, negative = inhibition, hits mostly activators; 320,000 compounds, 2.8% hits; AID 485297; note: % of control where 0% means no effect; nearly all actives have a fitted effect of over 60% in size
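Stable Rab9-luc Huh7, 1500 cells/well, 2 h settle; cmpd in DMSO, 24 h, 37 °C/5% CO2; luciferase reagent 10 min RT; luminescence.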
ELG1 genotox: inducers of genotoxicity in HEK293T ELG1-luciferase cells; 330,000 compounds, 1.3% hits; HEK293T ELG1-luciferase reporter, luminescence, 16 h; Potency, µM (highest dose often 46 µM), for inactives: at the highest dose activity change, positive = activation, most hits filed as activators; note: % of control where 0% means no effect; nearly all actives have a fitted effect of over 60% in size
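After overnight (16 hr) compound treatment at 37 °C, ELG1-luciferase HEK293T cells were lysed with ONE-Glo; luminescence quantified 30 min later at room temperature.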
KinaseGlo FLuc: counter-screen: inhibitors of Kinase-Glo firefly luciferase | Q27757 | Kinase-Glo luciferase, ATP luminescence, 8 min | 200,000 compounds, 0.28% hits | Potency, µM (series often up to 38.3 µM), inactives show at the top dose activity change, negative = inhibition, hits mostly inhibitors; note: % is set by controls: 0 for no effect and ±100 for the full control effect; nearly all actives have a fitted effect of over 60% in size
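Luminescence was the read-out, taken after 8-minute incubation at ambient temperature. Luciferase turned over luciferin with 10 uM ATP in imidazole pH 7.2 buffer containing KCl, MgCl2, Tween 20 and BSA.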
Active calls of the source: *; ? = inconclusive; nt = no result shown; [ ] = another dose, or the depositor's remark. Calls come from the whole dose curve; as a rule, active = well fitted curve in the direction sought with a large enough effect; inconclusive = small, poorly fitted or top-dose-only effect, or another doubt; inactive = no such curve, though single readings can be large; an effect the other way counts as inactive or inconclusive. Potency is the fitted concentration of half-maximal effect.

SMILES	SMN2 splice enh	NPC1 promoter act	FLuc counter	Rab9 prom act	ELG1 genotox	KinaseGlo FLuc
CCOc1ccc(S(=O)(=O)Nc2nc3ccccc3nc2Nc2ccc(N3CCOCC3)cc2)cc1	-2%	-3%	11µM*	-5%	-4%	3%
C(#CC1CCCCC1)c1ccc2c(c1)COc1c3ccccc3nn1-2	nt	?	4.8µM*	?	19%	nt
COc1cc(N2CCCC2)c(OC)cc1/C=c1/sc2nc3ccccc3n2c1=O	-39%	?	?	?	1%	-14%
CC(C)(C)c1ccc(Cn2cnc(-c3ccc([N+](=O)[O-])cc3)c2)cc1	27%	?	19µM*	?	?	0%
COc1ccc(OC)c(NC(=O)CSc2ccc3nnc(-c4ccccn4)n3n2)c1	nt	-6%	1%	0%	8%	nt
O=C(N/N=C/c1cc([N+](=O)[O-])ccc1O)c1ccc(COc2ccc3c(c2)CCC3)o1	nt	-31%	-1%	?	0%	nt
CCc1ccc(C(=O)c2cn(CC(=O)NCCc3ccc(OC)c(OC)c3)c3nc(C)ccc3c2=O)cc1	nt	nt	-13%	nt	nt	nt
COc1ccc(C(=O)Nc2ccc(Cl)cn2)cc1Cl	?	2.5µM*	11µM*	3.5µM*	?	-5%
COc1cccc(C(=O)O/N=C(\N)c2ccc([N+](=O)[O-])cc2)c1OC	?	?	11µM*	10%[1.84 µM]	?	-4%
O=C(Nc1ccc2oc(-c3cccnc3)nc2c1)c1ccc(Br)cc1	-6%	nt	-1%	nt	nt	nt
CC(=O)NCCNC(=O)c1ccc(CSc2ccc(Cl)cc2)cc1	13µM*	2.8µM*	?	2.8µM*	?	-2%
N/C(=N\OC(=O)c1ccccc1)c1cccnc1	nt	19%	5.4µM*	30%	?	?
CCSc1ncc(/C=N/Nc2ccccc2)n1C	14µM*	?	19µM*	?	18%	4%
O=C(N/N=C/c1sc(N2CCCCC2)nc1-c1cccs1)C1CC1	18%	5%	?	13%	0%	-3%
CCc1ccc(OCC(=O)Nc2cccc3nsnc23)cc1	-3%	-2%	17µM*	-6%	3%	-2%
O=C(NNC(=O)c1ccc([N+](=O)[O-])cc1)c1ccncc1	-6%	0%	-15%	-3%	-1%	4%
CC(C)CCOCc1nc2sc3c(c2c(=O)[nH]1)CCC(C)C3 (stereo not given)	-34%	20%	-13%	20%	?	-2%
CC#CCCCC(=O)Nc1ccc(C(=O)O)cc1	-7%	0%	-1%	1%	1%	-4%
CN(C)CN1CSC(=S)N(CN(C)C)C1	-15%[9.22 µM]	nt	nt	nt	nt	-3%[7.66 µM]
COc1cc2c(=O)n(CCCC(=O)NCC3CCCO3)c(=O)n(CC(=O)c3ccc(F)cc3)c2cc1OC (stereo not given)	-34%	0%	-9%	3%	-3%	-4%
CN1CCN(c2ccc(NC(=O)C(C)(c3ccccc3)c3ccccc3)cc2)CC1	nt	-5%	1%	0%	-3%	nt
O=C(COC(=O)c1cc(Cl)nc2ccccc12)c1ccc(Cl)cc1	-7%	-2%	?	0%	-1%	4%
O=C(/C=C/c1ccco1)Nc1scc(-c2ccccc2)c1C(=O)O	nt	0.45µM*	4.8µM*	0.5µM*	?	nt
Cc1ccc(C(=O)N/N=c2\sc3ccccc3n2C)cc1	9%	20%	21µM*	13%	0%	-5%
CC(C)CN(CC(C)C)C(=O)Nc1cccc([N+](=O)[O-])c1	8%	-2%	-3%	-9%	-3%	0%
SMILES	SMN2 splice enh	NPC1 promoter act	FLuc counter	Rab9 prom act	ELG1 genotox	KinaseGlo FLuc
O=C(Nc1nnc(Cc2ccccc2)s1)c1ccccc1	nt	3.2µM*	-18%	?	?	nt
Nc1ccc(C(=O)Nc2nccs2)cc1	13µM*	?	?	4µM*	?	-13%
Cc1cccc(Nc2ncnc3c2cnn3C)c1	2%	1%	-4%	-1%	?	2%
COc1ccc(NCc2cc3cc4c(cc3n(CC(=O)Nc3ccc(C)cc3)c2=O)OCO4)cc1	nt	nt	-6%	nt	nt	nt
C(#Cc1ccc2c(c1)COc1c3ccccc3nn1-2)c1ccccc1	nt	?	12µM*	?	?	nt
COc1ccccc1CNC(=O)c1oc2ccccc2c1C	nt	3%	-1%	2%	6%	nt
COc1cccc(/C=N/Nc2ncnc3scc(-c4ccccc4)c23)c1O	-75%	-9%	21µM*	-26%	-3%	0%
O=C(NCCCN1CCOCC1)c1cc(-c2ccccc2)nc2ccccc12	nt	-2%	-3%	-1%	8%	nt
COc1ccc(OCc2csc(N)n2)cc1	13µM*	?	?	2.8µM*	?	-9%
Cc1cc(C(=O)Cn2nc(C(=O)O)c3ccccc3c2=O)c(C)n1-c1ccc(F)cc1	?	21%	2.7µM*	20%	?	0%
Cc1c(Cl)cccc1NC(=O)CCOc1ccccc1	-8%	nt	-10%	nt	nt	nt
O=C(Nc1cccn(Cc2c(F)cccc2Cl)c1=O)NC1CCCCC1	nt	-24%	13µM*	-18%	-2%	-2%
O=C(c1cccc(OCc2ccccc2)c1)N1CCOCC1	17%	6%	-8%	3%	8%	0%
CC(=O)NC1=NC(=O)/C(=C/c2cc(C)n(-c3cccc(C(=O)O)c3)c2C)S1	nt	-8%	15µM*	-7%	0%	nt
COc1ccc(/C=N/NC(=O)C2COc3ccccc3O2)cc1OC (stereo not given)	5%	-2%	19µM*	1%	7%	-3%
CSc1nc(N)nc2c1ncn2CC(=O)NCCNc1ccc([N+](=O)[O-])cn1	nt	nt	nt	nt	0%	nt
Cc1ccc2c(nc3s/c(=C\c4ccc(-c5ccccc5C(=O)O)o4)c(=O)n32)c1C	nt	2%	5.4µM*	-1%	0%	nt
Cc1ccccc1N=Cc1cccc(O)c1O	29%	-8%	?	-4%	0%	2%
Cn1c(/C=C/c2ccccc2[N+](=O)[O-])nc2ccccc2c1=O	nt	?	?	?	4%	nt
COC(=O)c1sc(NC(=S)NC(=O)c2cccc(C)c2)nc1C	22%	21%	?	?	?	-3%
O=C(CCn1cccc1)NCCc1ccc(Cl)cc1	-20%	0%	0%	12%	0%	1%
COc1ccc(C(=O)NC(=S)NCCc2ccccc2)cc1	28%	5%	?	22%	13%	1%
Nc1nc(N)nc(COc2ccccc2)n1	11µM*	?	?	4.5µM*	?	?
CCc1ccc(NC(=O)N2CCC(c3ccccc3)C2)cc1 (stereo not given)	25µM*	1.1µM*	6.7µM*	0.89µM*	?	0%
